# Pol iota inh: qHTS for Inhibitors of Polymerase Iota; DNA polymerase iota (Homo sapiens), Q9UNA4; Pol iota fluorescent replication assay, 10 min; Potency, µM (titrated, usually from 115 µM), for inactives: at the top dose activity, negative = inhibition, most hits filed as inhibitors; 390,000 tested, 1% active; further: potency means the concentration at half of the fitted maximal effect
# Target sequence (Q9UNA4 whole entry, looked up): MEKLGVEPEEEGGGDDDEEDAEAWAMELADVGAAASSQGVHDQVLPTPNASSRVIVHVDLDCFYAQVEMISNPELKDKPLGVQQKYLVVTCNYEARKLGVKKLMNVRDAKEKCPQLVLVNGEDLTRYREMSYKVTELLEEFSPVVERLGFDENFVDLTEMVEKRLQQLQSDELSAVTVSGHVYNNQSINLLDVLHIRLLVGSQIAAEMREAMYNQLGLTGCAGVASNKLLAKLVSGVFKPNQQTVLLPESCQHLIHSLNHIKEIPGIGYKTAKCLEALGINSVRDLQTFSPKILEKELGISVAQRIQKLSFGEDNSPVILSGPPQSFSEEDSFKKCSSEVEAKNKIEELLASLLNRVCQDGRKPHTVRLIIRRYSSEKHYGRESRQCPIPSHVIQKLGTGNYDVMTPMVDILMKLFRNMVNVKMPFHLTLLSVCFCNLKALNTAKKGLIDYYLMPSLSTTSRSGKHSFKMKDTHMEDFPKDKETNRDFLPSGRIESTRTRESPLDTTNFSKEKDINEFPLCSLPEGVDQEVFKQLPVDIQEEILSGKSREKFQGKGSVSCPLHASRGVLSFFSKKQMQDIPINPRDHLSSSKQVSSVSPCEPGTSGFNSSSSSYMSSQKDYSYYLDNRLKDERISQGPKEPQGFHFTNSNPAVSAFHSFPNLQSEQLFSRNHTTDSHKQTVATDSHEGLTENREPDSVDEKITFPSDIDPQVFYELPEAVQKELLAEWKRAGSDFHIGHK
#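 Pol iota at 10 nM preincubated 15 min with compounds at room temperature; reaction started with fluorescent substrate, 50 nM final. Fluorescence read kinetically at 0 and 10 min; buffer-only wells as negative control.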
# GLS inhibitor: qHTS for Inhibitors of Glutaminase (GLS); Glutaminase kidney isoform, mitochondrial (Homo sapiens), O94925; GLS enzymatic activity, qHTS titration; Potency, µM (doses to about 45.5 µM), without a hit: top-dose activity change, negative = inhibition, usual class: inhibitors; 410,000 tested, 0.21% active; further: potency means the concentration at half of the fitted maximal effect; on the % scale 0 is the no-effect control and ±100 the full control effect
#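 Two-point fluorescence kinetic (t0, 30 min RT) for hKGA; glutamate detected via glutamate oxidase–HRP–Amplex Red. Substrate: 1 mM L-glutamine solution; buffer 45 mM KH2PO4, pH 8.2.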
# Pol eta inh-1: qHTS for Inhibitors of Polymerase Eta. DNA polymerase eta (Homo sapiens), Q9Y253. Potency, µM (top dose mostly 114 µM), for inactives: top-dose activity change, negative = inhibition, most hits filed as inhibitors. recombinant Pol eta, fluorescent DNA replication assay. 390,000 tested, 1.2% active; further: potency means the concentration at half of the fitted maximal effect; on the % scale 0 is the no-effect control and ±100 the full control effect
#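 Pol eta (10 nM) was preincubated with compounds for 15 min at room temperature, after which fluorescent replication substrate (50 nM final) was added to start the reaction. Fluorescence was read kinetically at 0 and 10 min.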
# Pol kappa inh-1: qHTS for Inhibitors of Polymerase Kappa. DNA polymerase kappa (Homo sapiens), Q9UBT6. purified Pol kappa, fluorescent DNA synthesis assay, 10 min. Potency, µM (titrated, usually from 107 µM), for the others: at the highest dose activity, negative = inhibition, hits mostly inhibitors. 400,000 tested, 0.53% active. AID 588579, 2011; further: potency means the concentration at half of the fitted maximal effect; on the % scale 0 is the no-effect control and ±100 the full control effect
#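 50 nM final substrate added after 15 min RT preincubation of 10 nM Pol kappa with compound; fluorescence read at 0 and 10 min.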
# KAT2A inh: qHTS Assay for Inhibitors of GCN5L2. Histone acetyltransferase KAT2A (Homo sapiens), Q92830. GCN5L2 HAT assay, ThioGlo1 CoA-SH fluorescence. Potency, µM (series often up to 58.9 µM), inactives show at the highest dose activity change, negative = inhibition, actives largely listed as inhibitors. 390,000 tested, 0.21% active; further: potency means the concentration at half of the fitted maximal effect; on the % scale 0 is the no-effect control and ±100 the full control effect
#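 Enzyme at 20nM final was mixed with library compounds for 15 min at room temperature. Peptide H3(1-25) at 75uM, acetyl-CoA at 70uM and ThioGlo1 at 50uM were then added. Plates were read immediately and after 20 min (Ex340nm/Em540nm).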
# Pol beta inh: qHTS Assay for Inhibitors of DNA Polymerase Beta | Pol beta primer extension/strand displacement, fluorescence kinetic | P06746 | AID 485314, 2010 | Potency, µM (doses to about 114 µM), inactives show at the highest dose activity change, negative = inhibition, most hits filed as inhibitors | 340,000 tested, 1.3% active; further: potency means the concentration at half of the fitted maximal effect; on the % scale 0 is the no-effect control and ±100 the full control effect
#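 Pol beta (10 nM) was preincubated with compound for 15 min at room temperature. The reaction was then started with 50 nM substrate and read immediately and after a further 10 min at room temperature.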
# GALK confirm: Confirmation Assay for Inhibitors of Human Galactokinase (GALK). shares compounds with Pol eta inh-1. 150 tested, 70% active. AID 2015, 2009. purified GALK, Kinase-Glo ATP depletion luminescence. Potency, µM (titrated, usually from 115 µM), without a hit: at the highest dose activity, negative = inhibition, usual class: inhibitors
# Redox cycling: Confirmatory Assay for Inhibitors of Human Galactokinase (GALK): Phenol-HRP redox assay counterscreen | 150 tested, 40% active | Potency, µM (doses to about 115 µM), for the others: at the highest dose activity change, negative = H2O2 signal, most hits filed as inhibitors | shares compounds with Pol eta inh-1 | Phenol red-HRP H2O2 redox cycling, absorbance 600 nm
# HEK293 tox: Secondary Assay for Inhibitors of Human Galactokinase (GALK): HEK-293 Cell Viability Assay; shares compounds with Pol eta inh-1; HEK-293 viability, ATP luminescence (CellTiter-Glo), 24/48 h; Potency, µM (series often up to 46.1 µM), without a hit: top-dose activity change, negative = cytotoxicity, usual class: inhibitors; 170 tested, 10% active; AID 2547, 2010; further: potency means the concentration at half of the fitted maximal effect; on the % scale 0 is the no-effect control and ±100 the full control effect
# Pol kappa inh-2: qHTS for Inhibitors of Polymerase Kappa: Confirmatory Assay for Cherry-picked Compounds; Potency, µM, hits mostly inhibitors; 920 tested, 76% active; shares compounds with Pol eta inh-1; purified Pol-kappa, fluorescent strand-displacement substrate; further: potency means the concentration at half of the fitted maximal effect
# Pol eta inh-2: qHTS for Inhibitors of Polymerase Eta: Confirmatory Assay for Cherry-picked Compounds | shares compounds with Pol eta inh-1 | Pol eta primer extension, TAMRA/BHQ fluorescence, 10 min | Potency, µM, most hits filed as inhibitors | 2,600 tested, 64% active | AID 720502, 2013; further: potency means the concentration at half of the fitted maximal effect
# Numbers without * were called inactive; ? = inconclusive; . = no result shown; ! = a repeat was not active; [ ] = dose if it differs, or a comment. Only some compounds are listed: those with a hit (about 2.4% of all), similar ones and a draw of the others. The call rests on the fitted dose curve; in most records, active means well fitted curve in the direction sought with a large enough effect; inconclusive means small, poorly fitted or top-dose-only effect, or another doubt; inactive means no such curve, though single readings can be large; an effect the other way counts as inactive or inconclusive.
SMILES,Pol iota inh,GLS inhibitor,Pol eta inh-1,Pol kappa inh-1,KAT2A inh,Pol beta inh,Pol eta inh-2,others
Cc1cc(C(=O)NCc2ccccc2C)c2c(C)nn(-c3cccc(F)c3)c2n1,9.5%,-1.8%,-17.3%,-2.7%,1.9%,6.7%,.,
CCCSC1=N/C(=C\c2ccc([N+](=O)[O-])o2)C(=O)S1,?,4.5%,?,20µM*,?,2.82µM*,75.7*,
COc1ccc(OC)c(/C=C2\S/C(=N/NC(=O)c3ccc4ccccc4c3)NC2=O)c1,-4.5%,-25.5%,20µM*,-20.9%,-16.6%,0.3%,.,Pol kappa inh-2=?
O=[N+]([O-])c1cc([N+](=O)[O-])c2oc(-c3ccccc3)c(Br)c2c1O,?,-7.6%,25.1µM*,?,?,28.2µM*,.,GALK confirm=53µM*;Redox cycling=6.9%;HEK293 tox=-7.6%
O=C(NCCc1ccccc1)c1c2c(nc3ccccc13)C(=O)N(C1CCCCC1)C2,6.2%,8.5%,-11.2%,0.0%,-3.9%,-26.6%,.,
Cc1ccc(C)c(N2CCN(C(=O)c3ccc(CS(=O)(=O)c4ccccc4C)o3)CC2)c1,9.7%,9.0%,-28.4%,-10.1%,-21.0%,?,.,
CC(C)C[C@@H](CNCC(=O)[C@H](Cc1c[nH]c2ccccc12)NC(=O)c1[nH]cnc1C(=O)N[C@@H](C)CN)NC(=O)c1nc[nH]c1C(=O)N[C@@H](C)C(=O)O,36.0%,1.1%,-8.9%,-12.7%,.,.,.,
Cc1ccc(-n2nc3ccc(NC(=O)c4cc5ccccc5o4)cc3n2)cc1,-0.5%,13.2%,-9.7%,9.8%,-3.1%,-9.2%,.,
COc1cccc(-c2nc3c(C#N)c[nH]n3c2NC2CCC(C)CC2)c1 (stereo not given),15.0%,?,-14.7%,-14.0%,-3.9%,19.3%,.,
Cc1ccc(S(=O)(=O)N2CCN(C(=O)COC(=O)/C=C/c3ccc(Cl)cc3)CC2)c(C)c1,7.1%,8.6%,-12.7%,-17.8%,.,.,.,
CC(/C=C\c1cccnc1)=C/C(=O)O,-11.2%,-13.7%,20µM*!,-13.0%,-2.3%,28.2µM*!,47.8*,
CN(C)CCCn1c2c3ccccc3ccc2c2oc(=O)c3ccccc3c21,14.1µM*,0.5%,?,50.1µM*!,.,.,?,
CCCCCCCCCCCCCCCC[n+]1ccc(/C=C/c2c(C)[nH]c3ccccc23)cc1,15.9%,.,.,-14.8%,.,.,.,
O=c1oc(-c2ccc(O)c(O)c2)cc2cc(O)cc(O)c12,28.2µM*,17.8µM*,10µM*,?,-14.6%,.,53.6*,Pol kappa inh-2=?
CS(=O)(=O)c1ccc2nc(NC(=O)c3ccccc3)sc2c1,112.0%,4.3%,-14.5%,-2.3%,-8.8%,-0.7%,.,
N=C1/C(=C\c2coc3ccccc3c2=O)C(=O)N=C2SC=CN12,-3.1%,20.4%,39.8µM*,?,-11.5%,?,?,
CC1(C)CC(=O)C2=C(C1)NC(Nc1nc3ccccc3o1)=NC2c1cccc(Cl)c1 (stereo not given),.,.,.,.,.,.,.,HEK293 tox=?
CCOc1ccc(NC(=O)CSc2nc3c(c(=O)[nH]2)CCCC3)cc1,23.5%,-17.4%,-5.5%,-3.1%,-1.9%,0.8%,.,
O=C(/C=C/c1ccc(-c2ccccc2[N+](=O)[O-])o1)c1ccco1,?,-10.8%,39.8µM*,?,-14.2%,?,75.7*,
O=C(O)c1cc(-c2ccc(/C=N/NC(=S)Nc3ccccc3)o2)ccc1Cl,35.5µM*,21.8%,20µM*,79.4µM*,-6.7%,28.2µM*,?,Pol kappa inh-2=75.2*
C1=Cc2ccccc2/C1=C\c1cc2c3c(c1)CCCN3CCC2,-12.2%,.,.,-7.6%,.,.,.,
O=C(O)c1cc(Nc2cc(Cl)c3nonc3c2[N+](=O)[O-])ccc1O,?,-6.9%,25.1µM*,-1.6%,-21.8%,-1.2%,47.8*,Pol kappa inh-2=67*
Cc1ccc(O)c(Nc2nc(-c3ccccc3)nc3ccccc23)c1,-1.9%,-1.5%,1.6%,-4.9%,?,19.7%,.,
NC(=O)CC(NC(=O)Cc1ccc(Br)cc1)c1ccc(NC2CCCC2)c([N+](=O)[O-])c1 (stereo not given),-4.3%,7.5%,-1.5%,-7.1%,-2.9%,15.7%,.,
COC(=O)c1sc(N2C(=O)c3oc4ccc(C)cc4c(=O)c3C2c2ccc(OC)cc2)nc1C (stereo not given),9.2%,-2.6%,-3.7%,7.7%,-2.5%,20.4%,.,
CS(=O)(=O)C1=NSC2=NC(=O)/C(=C\c3cccn3-c3ccc(Cl)cc3)C(=N)N21,?,-12.5%,22.4µM*,-40.4%,-22.9%,22.4µM*,?,
CCCCC1(C)OC(=O)C(=Cc2ccc(-c3ccc(Cl)c(C(=O)O)c3)o2)C(=O)O1 (stereo not given),?,?,20µM*,?,?,15.8µM*,26.9*,
Cc1ccc(-n2nc3ccc(NC(=O)/C=C/c4ccco4)cc3n2)cc1,25.1µM*,1.1%,?,?,-15.6%,31.6µM*,?,
CCCCOCC(O)Cn1c(C)nc2ccccc21 (stereo not given),14.3%,15.5%,8.8%,-7.7%,-3.8%,6.7%,.,
